# Vaccinia mCherry = inhibitors of vaccinia virus infection (mCherry reporter signal); Vaccinia virus mCherry reporter infection, fluorescence; 310,000 tested, 0.63% active; AID 720579; Potency, µM (doses to about 36.5 µM), for inactives: top-dose activity change, negative = inhibition, usual class: inhibitors; calls by dose curve; tested in A549 cells; further: nearly all actives have a fitted effect of over 35% in size
# FMDV antiviral = foot and mouth disease virus antiviral activity; FMDV antiviral cell-based qHTS; Potency, µM (top dose mostly 57.9 µM), for the others: top-dose activity change, negative = inhibition, hits mostly inhibitors; 410,000 tested, 1.2% active; AID 1159524; calls by dose curve; tested in HEK293T cells; further: read-out not given here; nearly all actives have a fitted effect of over 45% in size
# LASV entry inh = blocks Lassa virus binding to or entry into cells; AID 540256; Lassa virus pseudotype entry inhibition, cell reporter; Potency, µM (series often up to 37.9 µM), for the others: top-dose activity change, negative = inhibition, actives largely listed as inhibitors; 300,000 tested, 1.2% active; calls by dose curve; tested in HEK293 cells; further: nearly all actives have a fitted effect of over 50% in size
# Marburg entry inh = blocks Marburg virus binding to or entry into cells; Marburg virus pseudotyped entry inhibition, cell reporter; Potency, µM (series often up to 37.8 µM), without a hit: at the highest dose activity change, negative = inhibition, usual class: inhibitors; 300,000 tested, 1.8% active; AID 540276; calls by dose curve; tested in HEK293 cells
# Vaccinia Venus = vaccinia inhibition (Venus reporter). Vaccinia virus Venus reporter expression, fluorescence. Potency, µM (titrated, usually from 36.5 µM), inactives show at the highest dose activity change, negative = inhibition, usual class: inhibitors. 330,000 tested, 0.46% active. AID 720580; calls by dose curve; tested in A549 cells; further: nearly all actives have a fitted effect of over 30% in size
# The depositor's hits bear a star; i = inactive; ? = inconclusive; nt = not tested or not shown; [ ] = dose if it differs, or a comment. An excerpt weighted towards active compounds, which were near 3.2% of everything screened. On the % scale 0 is the no-effect control and ±100 the full control effect; potency means the concentration at half of the fitted maximal effect.
SMILES,Vaccinia mCherry,FMDV antiviral,LASV entry inh,Marburg entry inh,Vaccinia Venus
C[C@H](CO)N1C[C@H](C)[C@H](CN(C)Cc2ccc(-c3ccccc3)cc2)Oc2ccc(NS(=O)(=O)c3ccccc3)cc2CC1=O,?,?,nt,nt,10µM*
Cc1cc(=O)n2cc(-c3ccccc3)nc2[nH]1,nt,-6%,-13%,7%,nt
CC=C[C@@H]1Oc2ccc(OC)cc2N2C(=O)[C@H](C)[C@@H](OCOC)[C@H]12,nt,nt,nt,-23%[14.2 µM],nt
O=C(c1ccccc1)N1CCN(c2ncnc3c2cnn3-c2ccccc2)CC1,-12%,?,2%,?,?
C/C(Cn1cnc([N+](=O)[O-])n1)=N\NC(=O)c1ccccc1,-5%,9%,14%,37%,-4%
CC1(C2CCN(Cc3c[nH]c4ccccc34)CC2)NC(=O)N(CCN2CCOCC2)C1=O (stereo not given),-12%,-14%,nt,nt,-1%
CC#CCN1C(=O)NC(c2ccccc2)C(C#N)=C1C (stereo not given),nt,nt,nt,23%[14.2 µM],nt
CC(C)CC(=O)Nc1ccc(Oc2ccc(NC(=O)CC(C)C)cc2)cc1,nt,-13%,-4%,-5%,nt
CC(C)CCN1CCN(CC(c2ccccc2)c2ccccc2)CC1CCO (stereo not given),i,-24%,?,?,-3%
NC(=S)NNc1ccnc2cc(Cl)ccc12,?,-15%,9%,?,-20%
CC(=O)N1CCCc2cc(S(=O)(=O)N3CCCC(C(=O)N4CCN(c5ccccc5F)CC4)C3)ccc21 (stereo not given),?,16µM*,?,nt,-29%
CC(=O)c1cccc([N+](=O)[O-])c1,-17%,-11%,nt,nt,-14%
Cc1cc(Cl)nc2nc(Cl)ccc12,25%,nt,nt,nt,-9%
CSc1ccc(/C=N/NC(=O)c2sccc2C)cc1,-2%,-6%,?,10µM*,-19%
Cc1cc(S(=O)(=O)c2ccc(Cl)cc2)nc(S(=O)(=O)c2ccc(Cl)cc2)c1C#N,11µM*,28µM*,nt,nt,11µM*
O=C(Nc1ccc2oc(-c3cccnc3)nc2c1)c1ccc(-c2ccccc2)o1,-16%,35µM*,?,nt,-20%
CCN(CC)c1ccc(/C=N/Nc2nc3ccccc3[nH]2)cc1,nt,-44%,8.2µM*,8.2µM*,nt
COc1cccc(/C=N/Nc2nc3ccccc3[nH]2)c1OC,-17%,43%,?,?,-18%
N=C(N1CCCc2ccccc21)N1CCCc2ccccc21,?,-11%,-15%[46.1 µM],?,2%
Cc1cc(N2CCOCC2)nc(NCc2ccccc2)n1,-27%,nt,-26%,?,?
Cc1ccc2c(c1)c1ncnc(N3CCN(c4ccccc4)CC3)c1n2C,nt,20µM*,?,0%,-9%
COc1ccccc1/C=C\C=N\n1c(-c2ccc(Cl)cc2)n[nH]c1=S,i,50%,10µM*,-17%,-24%
Cc1ccc(NC(=O)CSc2nc3ccccc3c(=O)n2CCCN2CCCCC2)cc1C,nt,-19%,21µM*,?,nt
O=C(C1CCC1)N1CCc2cc(S(=O)(=O)NCCN3CCN(c4ccccc4F)CC3)ccc21,?,-22%,16µM*,13µM*,?
O=C(CC1SC(=Nc2ccccc2)N(CCCO)C1=O)Nc1ccc(Cl)cc1 (stereo not given),nt,14µM*,?,?,?
SMILES,Vaccinia mCherry,FMDV antiviral,LASV entry inh,Marburg entry inh,Vaccinia Venus
O=Cc1ccc(/C=C2\C=Cc3ccccc32)cc1,-9%,nt,nt,nt,-18%
Cc1ccccc1N=C1NN=C(c2ccccc2F)CS1,nt,-3%,?,15µM*,nt
CCOc1ccc(CSC2=NCCN2)cc1Cl,nt,-14%,?,15µM*,nt
Cc1cc2nc(-c3ccc(SCc4ccccc4C#N)nc3)[nH]c2cc1C,-14%,nt,?,?,-20%
CN(C)c1nc(NCc2ccccc2)nc(N/N=C/c2ccc(Cl)cc2Cl)n1,-3%,-26%,-18%,?,-3%
COc1cc(/C=C2\C[C@H]3[C@@H]4CC=C5C[C@@H](N6CCCC6)CC[C@]5(C)[C@H]4CC[C@]3(C)[C@H]2O)cc(OC)c1OC,-10%,-2%,-28%,10µM*,-9%
CCOC(=O)c1ccc(N2C(=O)c3n[nH]c(-c4ccco4)c3C2c2ccc(O)c(OCC)c2)cc1 (stereo not given),-23%,?,?,7.9µM*,-17%
CCn1nc(-c2ccccc2)nc2c(=O)n(C)c(=O)nc1-2,2.5µM*,1.8µM*,?,0.89µM*,2.2µM*
CC(=O)c1c(C)[nH]c(C(=O)CN2CCN(S(=O)(=O)c3ccccc3F)CC2)c1C,-26%,18µM*,?,?,-18%
O=C(Nc1cccc(Cl)c1)OCc1cn(-c2ccccc2)nn1,-2%,2.5µM*,?,16%[46.1 µM],2%
Cc1ccc(NC(=O)CSc2nc3ccccc3n2CC(=O)N2CCC(C)CC2)cc1C,-14%,-12%,?,nt,-19%
COc1ccc(C2NCCc3c2[nH]c2ccccc32)cc1COc1ccc(F)cc1 (stereo not given),nt,?,23µM*,?,nt
Cc1cc(C)n(-c2ccc(C(=O)Nc3ccc(S(=O)(=O)N(C)C)cc3)cc2)n1,-4%,?,?,?,-22%
Cc1cc(C(=O)COC(=O)c2ccc(O)cc2O)c(C)n1-c1ccccc1,?,-22%,11µM*,?,?
C/C(=N\Nc1nc2ccccc2[nH]1)c1ccc2c(c1)OCO2,?,-13%,?,12µM*,?
O=C(/C=C/[C@H]1O[C@@H](n2ccc(=O)[nH]c2=O)[C@H](O)[C@@H]1O)N[C@@H](Cc1ccccc1)C(=O)O,22%,-18%,nt,nt,11%
COc1ccc(/C=N/Nc2cc(OC)ncn2)cc1,i,-57%,10µM*,?,-11%
Cc1nc2nc(-c3ccc(F)cc3)cn2nc1C,-14%,-26%,nt,nt,-8%
O=S(=O)(c1ccc(Cl)cc1)N1CCN(Cc2c[nH]c3ccccc23)CC1,nt,-20%,3%,?,nt
CCS(=O)(=O)N1CCN(c2ccc([N+](=O)[O-])c(N3CCOCC3)c2)CC1,-10%,-3%,9%,-7%,-12%
COc1ccc(/C=C/C(=O)c2c(O)c(OC)c3occc3c2OC)cc1OC,-12%,nt,nt,nt,-23%
CC1(C)N=C(SCC(=O)Nc2ccc(Cl)cc2Cl)C(c2ccccc2)=N1,nt,?,-13%,-19%,nt
Clc1ccc(-c2nnc(NCCN3CCCC3)c3ccccc23)cc1,nt,0.89µM*,nt,nt,nt
CCS(=O)(=O)c1ccc(C(=O)Nc2cccc(Cl)c2)c(Cl)c1Cl,nt,28µM*,?,?,?
